# Laboratory results reported in the antibiotic and cytotoxicity screens of Wong et al. (2023).
# The whole screen tested about 39,000 compounds, of which about 3,300 (8.5%) were called active. The entries come from a sample that favours actives as a whole.
# Test system: HepG2
# Test: cytotoxicity call (relative viability < 0.9)
# Conditions: 10 µM
row,Compound,cytotoxicity call
1,C[C@@H]1CN([C@H](C)CO)C(=O)Cc2cc(NS(=O)(=O)c3ccccc3)ccc2O[C@H]1CN(C)Cc1ccc(C(=O)O)cc1,inactive
2,O=C(CN1C(=O)c2ccccc2C1=O)N1CCNCC1,inactive
3,C[C@@H]1CN([C@@H](C)CO)C(=O)CCCn2nncc2CO[C@@H]1CN(C)C(=O)Nc1ccc(N2CCCCC2)cc1,inactive
4,c1ccc(Oc2ccccc2)cc1,inactive
5,C[C@@H]1CCCCO[C@H](CN(C)C(=O)Cc2ccccc2)[C@@H](C)CN([C@@H](C)CO)C(=O)c2cc(NC(=O)Nc3ccc(F)cc3)ccc2O1,inactive
6,CN(C)CCC=C1c2ccccc2CCc2ccccc21.Cl,active
7,COCN(C#N)c1nc(N(C)C)nc(N(C)C)n1,inactive
8,C[C@@H]1CN([C@@H](C)CO)C(=O)Cc2cc(NS(=O)(=O)c3cccs3)ccc2O[C@H]1CN(C)S(=O)(=O)c1cccs1,inactive
9,COc1ccc(C#Cc2ccc3c(c2)O[C@H](CN(C)S(=O)(=O)c2ccccc2F)[C@H](C)CN([C@@H](C)CO)S3(=O)=O)cc1,inactive
10,C[C@@H]1CN([C@@H](C)CO)C(=O)c2cc(NC(=O)Nc3ccc(F)cc3)ccc2O[C@@H](C)CCCCO[C@H]1CN(C)CC1CCCCC1,active
11,COc1ccc(NC(=O)N(C)C[C@@H]2Oc3cc(Br)ccc3S(=O)(=O)N([C@H](C)CO)C[C@H]2C)cc1,inactive
12,COc1ccc(/C=C/CN2CCC(C(=O)N[C@@H](c3ccc(F)cc3)c3ccc4ccccc4n3)CC2)cc1,active
13,CO[C@@H]1[C@H](O)[C@@H](CO)O[C@H]1n1cc(C)c(N)nc1=O,inactive
14,COc1ccc([C@H]([C@@H](O)Cc2ccccc2)N(C[C@H](/C=C/c2ccccc2)NC(=O)C(Cl)(Cl)Cl)[C@@H](Cc2ccccc2)C(OC)OC)cc1,inactive
15,C[C@@H]1CCCCO[C@@H](CN(C)S(=O)(=O)c2ccc(Cl)cc2)[C@@H](C)CN([C@@H](C)CO)C(=O)c2cc(NC(=O)Nc3ccc(C(F)(F)F)cc3)ccc2O1,inactive
16,COCC#Cc1ccc2c(c1)O[C@@H](CN(C)S(=O)(=O)c1ccc(C)cc1)[C@@H](C)CN([C@@H](C)CO)S2(=O)=O,inactive
17,C=CCc1ccccc1OCC(O)CNC(C)C.Cl (stereo not drawn),active
18,CO[C@H](CN(C)C(=O)Nc1ccc(C(F)(F)F)cc1)[C@H](C)CN(Cc1ccccc1Cl)[C@@H](C)CO,inactive
19,Cc1noc(C)c1S(=O)(=O)Nc1ccc2c(c1)CC(=O)N([C@@H](C)CO)C[C@H](C)[C@H](CN(C)C(=O)NC(C)C)O2,inactive

row,Compound,cytotoxicity call
1,C[C@@H]1CCCCO[C@@H](CN(C)S(=O)(=O)c2ccccc2)[C@@H](C)CN([C@H](C)CO)C(=O)c2cc(NC(=O)Nc3ccc4c(c3)OCO4)ccc2O1,inactive
2,C[C@H]1CCCCO[C@@H](CN(C)Cc2ccc3c(c2)OCO3)[C@@H](C)CN([C@@H](C)CO)C(=O)c2cc(NC(=O)Nc3ccc(C(F)(F)F)cc3)ccc2O1,active
3,COc1ccccc1-c1cnc2c(c1)C(=O)N([C@@H](C)CO)C[C@@H](C)[C@@H](CN(C)C(=O)c1cccnc1)O2,inactive
4,C[C@H](CO)N1C[C@H](C)[C@H](CN(C)C(=O)Nc2ccc(F)cc2)Oc2ncc(-c3cccc(C(F)(F)F)c3)cc2C1=O,inactive
5,Cc1ccc(S(=O)(=O)N(C)C[C@H]2Oc3ccc(NS(=O)(=O)c4cn(C)cn4)cc3CC(=O)N([C@@H](C)CO)C[C@H]2C)cc1,inactive
6,COc1ccc(CN(C)C[C@@H]2OCCCC[C@@H](C)Oc3ccc(NC(=O)Nc4cccc5ccccc45)cc3C(=O)N([C@@H](C)CO)C[C@H]2C)cc1,active
7,C[C@H]1CN([C@@H](C)CO)C(=O)c2cc(NC(=O)Cc3cn(C)c4ccccc34)ccc2O[C@@H]1CN(C)Cc1ccc(Cl)c(Cl)c1,inactive
8,CC(C)NC(=O)Nc1ccc2c(c1)CC(=O)N([C@H](C)CO)C[C@@H](C)[C@H](CN(C)S(=O)(=O)c1cn(C)cn1)O2,inactive
9,C[C@H](CO)N1C[C@H](C)[C@H](CN(C)S(=O)(=O)c2ccc(F)cc2)Oc2ccc(NS(=O)(=O)c3ccccc3)cc2C1=O,inactive
10,CC(C)c1ccccc1Cc1cc(C(=O)Nc2ccc(S(=O)(=O)c3ccccc3C(C)(C)C)cc2)c(O)c(O)c1O,active
11,CCCC(=O)N(CCc1c[nH]c2ccccc12)[C@@H]1CC(C(=O)NCCO)=C[C@H](Oc2c(I)cc(CO)cc2OC)[C@H]1O,inactive
12,COc1ccc(CN(C)C[C@@H]2OCCCC[C@H](C)Oc3ccc(NC(=O)Nc4cccc5ccccc45)cc3C(=O)N([C@H](C)CO)C[C@@H]2C)cc1,inactive
13,C[C@H](CO)N1C[C@H](C)[C@H](CN(C)S(=O)(=O)c2ccc(Cl)cc2)OCc2ccccc2-c2c(n(C)c3ccccc23)C1=O,active
14,C[C@H](CO)N1C[C@H](C)[C@H](CN(C)Cc2ccc3c(c2)OCO3)Oc2ccc(NC(=O)Nc3cccc4ccccc34)cc2C1=O,inactive
15,C[C@]1(C(=O)NCC(F)(F)F)c2ccccc2C(=O)N(Cc2cc(C(F)(F)F)cc(C(F)(F)F)c2)[C@H]1c1ccc(CO)cc1,inactive
16,C[C@H](CO)N1C[C@H](C)[C@H](CN(C)Cc2ccc(Cl)c(Cl)c2)OCc2ccccc2-c2c(n(C)c3ccccc23)C1=O,active
17,CCCCCCCCCCCCCCCCCCCCCCO,active
18,C[C@@H]1CN([C@@H](C)CO)S(=O)(=O)c2ccc(C#CC(C)(C)O)cc2O[C@H]1CN(C)Cc1ccccc1,inactive
19,C[C@@H]1CN([C@H](C)CO)C(=O)c2cc(NC(=O)C3CCCCC3)ccc2O[C@@H](C)CCCCO[C@@H]1CN(C)Cc1ccc2c(c1)OCO2,active
